Experimental data as given in PubChem BioAssay (NCATS).
Where “and” joins values, the source holds several entries; their conditions need not be identical. Identical values can stand only once. Records with an inconclusive call do not appear. Entries that show only a call come without a potency. Values without a mark were called inactive. Calls of active or inactive are those of the source. Calls follow the shape of the dose curve; as a rule, active = well fitted curve in the direction sought with a large enough effect; inconclusive = small, poorly fitted or top-dose-only effect, or another doubt; inactive = no such curve, though single readings can be large; an effect the other way counts as inactive or inconclusive.

Key:
[1] = target: Cytochrome P450 3A7 (Homo sapiens) (UniProt P24462); experiment: Cytochrome P450 family 3 subfamily A member 7 (CYP3A7) small molecule antagonists: luciferase biochemical qHTS assay (AID 1963596); details: P450-Glo CYP3A7 enzyme luminescence, 1 h; series mostly up to 57.4 µM; also: nearly all actives have a fitted effect of over 40% in size
How it was run: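 Luminescence from luciferin released by CYP3A7 from a proluciferin substrate, read 20 min after detection reagent. Compound and enzyme-substrate mix sat 10 min before NADPH regeneration solution; reaction ran 1 h at room temperature.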

[2] = Viability qHTS for spleen associated tyrosine kinase inhibitor (SYKi) naive MV4-11 cells (AID 1963823); details: MV4-11 AML viability, CellTiter-Glo luminescence, 72 h; series mostly up to 45 µM; also: nearly all actives have a fitted effect of over 40% in size; also: potency is read from the fitted curve at half-maximal effect
How it was run: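 qHTS, SYK inhibitor-naive MV4-11; 500 cells/well; 72 hr compound exposure, 37 C; CellTiter-Glo added, 10 min RT; luminescence read.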

[3] = Viability qHTS for spleen associated tyrosine kinase inhibitor (SYKi) drug resistant MV4-11 cells (AID 1963824); details: SYKi-resistant MV4-11 viability, CellTiter-Glo, 72 h; series mostly up to 45 µM; also: nearly all actives have a fitted effect of over 35% in size; also: potency is read from the fitted curve at half-maximal effect
How it was run: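 CellTiter-Glo luminescence, read 10 min after reagent addition, reports viability after a 72 hr compound exposure. Cells are an MV4-11 line made resistant to SYK inhibition, seeded at 500 per well onto compound-containing plates.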

[4] = Cellular viability qHTS for adrenocortical cancer (ACC) cell line SW-13 (AID 1963989); details: SW-13 ACC cells viability, CellTiter-Glo, 48 h; activity (max response): active compounds read low; also: nearly all actives have a fitted effect of over 65% in size; also: potency is read from the fitted curve at half-maximal effect;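 as to activity (max response): cells grown in serum-free medium with ITS supplement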
How it was run: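 SW-13 cells in ITS-supplemented serum-free DMEM were plated overnight, then exposed for 48 h at 37C to compound titrations (up to 46 uM final). Viability was read by CellTiter-Glo luminescence; four-parameter logistic fits gave IC50 and efficacy.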

[5] = Cellular viability qHTS for adrenocortical cancer (ACC) cell line NCI-H295R (AID 1963990); details: CellTiter-Glo ATP luminescence, 48 h; series mostly up to 46.1 µM; also: nearly all actives have a fitted effect of over 60% in size; also: potency is read from the fitted curve at half-maximal effect
How it was run: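 Luminescent ATP read-out (CellTiter-Glo, 20 min RT) after 48 h drug exposure of NCI-H295R cells; a titration up to 46 uM final. Data normalized to doxorubicin (100% inhibition) and DMSO (0%); 4-parameter fit gives IC50, max response.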

Sequence of Cytochrome P450 3A7 (Homo sapiens) (P24462 whole entry, looked up): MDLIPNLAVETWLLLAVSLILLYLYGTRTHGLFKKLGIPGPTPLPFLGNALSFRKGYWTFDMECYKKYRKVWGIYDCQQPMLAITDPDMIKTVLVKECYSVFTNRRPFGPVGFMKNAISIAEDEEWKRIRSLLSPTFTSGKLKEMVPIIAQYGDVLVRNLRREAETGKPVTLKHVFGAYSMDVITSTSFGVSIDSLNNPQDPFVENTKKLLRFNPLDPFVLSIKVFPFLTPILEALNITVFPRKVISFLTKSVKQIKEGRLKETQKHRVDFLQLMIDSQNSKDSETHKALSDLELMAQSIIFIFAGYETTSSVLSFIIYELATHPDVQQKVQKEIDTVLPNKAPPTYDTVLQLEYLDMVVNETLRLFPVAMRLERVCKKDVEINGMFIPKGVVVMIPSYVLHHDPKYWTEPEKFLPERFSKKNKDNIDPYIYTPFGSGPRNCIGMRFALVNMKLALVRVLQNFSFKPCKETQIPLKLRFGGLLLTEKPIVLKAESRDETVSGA

Row | SMILES | Potency [1] | Potency [2] | Potency [3] | activity (max response) [4] | Potency [5] | Potency [4]
1 | N[C@@H](COP(=O)(O)O)C(=O)O | inactive | inactive | inactive | -3.07% | – | –
2 | CCN(CC)C(=O)Nc1ccc(OCC(O)CNC(C)(C)C)c(C(C)=O)c1 (configuration not stated) | inactive | inactive | inactive | 12% | inactive | –
3 | CCOC(=O)c1ccc(OCCN2C[C@H](O)[C@@H](O)[C@H](O)[C@H]2CO)cc1 | inactive | inactive | inactive | -1.86% | inactive | –
4 | C[C@]12CCC(=O)C=C1CC[C@@H]1[C@@H]2[C@@H](O)C[C@@]2(C)[C@H]1CC[C@]2(O)C(=O)CO | inactive | inactive | inactive | 8.55% and 7.07% | inactive | –
5 | CCOCCn1c(C2CCN(CCc3ccc(C(C)(C)C(=O)O)cc3)CC2)nc2ccccc21 | inactive | inactive | inactive | 2.01% | – | –
6 | CNc1c2c(nn1C)CCCC2 | inactive | inactive | inactive | -0.416% | inactive | –
7 | O=C(Oc1ccccc1)c1ccccc1O | inactive | inactive | inactive | 1.95% | inactive | –
8 | O=C(O)CP(=O)(O)O | inactive | inactive | inactive | 1.41% | inactive | –
9 | O=C(O)Cc1csc(-c2ccc(Cl)cc2)n1 | inactive | inactive | inactive | -3.04% | inactive | –
10 | CN(C)CCC(c1ccccc1)c1ccccn1 (configuration not stated) | inactive | inactive | inactive | 13.1% | inactive | –
11 | CCCCCCCCCCCCCCCCCCN(C)C | inactive | inactive | inactive | -1.14% | inactive | –
12 | Cc1cc(C)c(NC(=O)CN(CC(=O)O)CC(=O)O)c(C)c1Br | inactive | inactive | inactive | 9.39% | inactive | –
13 | COc1ccccc1N1CCN(CCCNc2cc(=O)n(C)c(=O)n2C)CC1 | inactive | inactive | inactive | 2.85% | – | –
14 | C[N+]1(C)[C@@H]2CC(OC(=O)[C@H](CO)c3ccccc3)C[C@H]1[C@@H]1O[C@@H]12 (some centres not stated) | inactive | inactive | inactive | 8.81% and 11.1% | – | –
15 | CN(C)C(=O)Oc1cccc([N+](C)(C)C)c1 | inactive | inactive | inactive | 16.2% | inactive | –
16 | C/C(=N\O)[C@@H](C)NCC(C)(C)CN[C@H](C)/C(C)=N/O | inactive | inactive | inactive | 8.19% | – | –
17 | CC(O)CN(CCN(CC(C)O)CC(C)O)CC(C)O (configuration not stated) | inactive | inactive | inactive | 5.94% | inactive | –
18 | COc1ccc2c(c1)c1c3n2CCN(C)C3=NCC1 | inactive | inactive | inactive | 0.0191% | inactive | –
19 | OC[C@H]1O[C@H](O[C@]2(CCl)O[C@H](CCl)[C@@H](O)[C@@H]2O)[C@H](O)[C@@H](O)[C@H]1Cl | inactive | inactive | inactive | -4.41% | inactive | –
20 | O=C(OOC(=O)c1ccccc1)c1ccccc1 | inactive | inactive | inactive | 0.27% | inactive | –
21 | CC(=O)NCCCCCC(=O)O | inactive | inactive | inactive | -2.94% | inactive | –
22 | O=C(O)c1ccc(S(=O)(=O)N(Cl)Cl)cc1 | inactive | inactive | inactive | 9.06% | inactive | –
23 | O=C(NCCCN1CCOCC1)c1ccc(Cl)cc1 | inactive | inactive | inactive | 5.56% | inactive | –
24 | O=C(O)c1ccc(OCCCOc2ccc(C(=O)O)cc2)cc1 | inactive | inactive | inactive | 5.44% | – | –
25 | O=C(Nc1ccc(Cl)cc1)Nc1ccc(Cl)c(Cl)c1 | inactive | 9.44 µM (active) | 9.44 µM (active) | – | 4.11 µM (active) | 2.59 µM (active)
26 | CC(C)(C)NCC(O)COc1cccc2c1C[C@H](O)[C@H](O)C2 (some centres not stated) | inactive | inactive | inactive | 9.63% | inactive | –
27 | O=P(O)(O)OCC(O)CO (configuration not stated) | inactive | inactive | inactive | 10.4% | – | –
28 | CC(=O)Nc1ccccc1 | inactive | inactive | inactive | -1.24% | – | –
29 | NC(=O)c1cn(Cc2c(F)cccc2F)nn1 | inactive | inactive | inactive | 10.9% | inactive | –
30 | CCC1(c2ccccc2)C(=O)NCNC1=O | inactive | inactive | inactive | 8.13% and -10.5% | inactive | –
